Assay outcomes deposited in PubChem BioAssay by National Center for Advancing Translational Sciences (NCATS).
Sampled rows, rich in hits. Any-hit rate of the full collection: about 10%.
NPR1 antag – Natriuretic polypeptide receptor (hNpr1) antagonism - Primary qHTS; Potency, µM (series often up to 46.3 µM), usual class: inhibitors; 1.6% of 76,000 active; Atrial natriuretic peptide receptor 1 (Homo sapiens), P16066; HEK293 hNpr1 GloSensor cGMP, ANP-stimulated luminescence; calls by dose curve; also: nearly all actives have a fitted effect of over 60% in size
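Compound pre-incubated 30 min at room temperature on GloSensor-loaded HEK293 cells stably carrying hNpr1 and the pGS-40F cGMP biosensor. Stimulation uses hNppA at 0.1 nM final; luminescence is taken at baseline and 20 min post-agonist.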
Luciferase inh – Firefly luciferase inhibition profiling of diverse chemical library using quantitative high-throughput screening; Luciferin 4-monooxygenase (Photinus pyralis), P08659; purified P. pyralis luciferase, luminescence, biochemical; Potency, µM (top dose mostly 115 µM), hits mostly inhibitors; 2.5% of 76,000 active; AID 1347043, 2019; also: nearly all actives have a fitted effect of over 65% in size
Target sequence (P08659 whole entry, looked up): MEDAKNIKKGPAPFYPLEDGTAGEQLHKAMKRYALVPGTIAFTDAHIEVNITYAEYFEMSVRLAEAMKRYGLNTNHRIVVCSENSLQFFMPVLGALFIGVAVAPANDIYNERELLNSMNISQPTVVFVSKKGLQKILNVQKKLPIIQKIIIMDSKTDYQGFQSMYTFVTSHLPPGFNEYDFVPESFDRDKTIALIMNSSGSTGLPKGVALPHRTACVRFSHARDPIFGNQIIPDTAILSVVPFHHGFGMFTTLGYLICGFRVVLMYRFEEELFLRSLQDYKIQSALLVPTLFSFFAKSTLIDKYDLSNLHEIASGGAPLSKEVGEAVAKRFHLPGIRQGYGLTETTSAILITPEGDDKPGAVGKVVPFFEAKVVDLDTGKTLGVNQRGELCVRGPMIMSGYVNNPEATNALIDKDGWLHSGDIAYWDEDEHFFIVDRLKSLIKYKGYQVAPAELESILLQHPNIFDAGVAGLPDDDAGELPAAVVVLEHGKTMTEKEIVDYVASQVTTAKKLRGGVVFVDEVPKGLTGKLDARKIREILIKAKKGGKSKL
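Luminescence read by CCD imaging after purified firefly luciferase (10nM final) was added to substrate buffer holding 10uM D-luciferin and 10uM ATP, pH 7.5, pre-dosed with compound.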
HEK cytotox – Cytotoxic Profiling in HEK 293 Cell Line of Diverse Libraries Using Quantitative High-Throughput Screening | HEK 293 viability, ATP luminescence (CellTiter-Glo), 48-72 h | Potency, µM (top dose mostly 115 µM), usual class: inhibitors | 6.6% of 94,000 active; also: nearly all actives have a fitted effect of over 60% in size
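Pintool-delivered compounds were incubated with HEK 293 cells (250 cells/well) at 37 degree Celsius for 48 or 72 hr. ATP-dependent luminescence (CellTiter-Glo) then reported remaining viable cells.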
GPT2 inhibitor – Primary qHTS assay for inhibitors of Glutamate pyruvate transaminase 2 (GPT2); Recombinant GPT2, coupled pyruvate oxidase/HRP Amplex Red fluorescence; Potency, µM (highest dose often 57.7 µM), hits mostly inhibitors; 0.25% of 100,000 active; also: nearly all actives have a fitted effect of over 60% in size
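Fluorescence read-out: pyruvate from GPT2 turnover coupled to pyruvate oxidase, HRP and Amplex Red (0.2mM ThPP, 0.2U/mL PO and HRP, 50uM Amplex final). Substrates 250uM a-KG, 2mM L-alanine; enzyme 10ng/uL; 30 min RT.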
NIH3T3 tox – Cytotoxic Profiling in NIH 3T3 Cell Line of Diverse Libraries Using Quantitative High-Throughput Screening; AID 1345082, 2018; NIH 3T3 viability, CellTiter-Glo ATP luminescence, 48-72 h; 4.3% of 94,000 active; Potency, µM (doses to about 96.7 µM), most hits filed as inhibitors; also: nearly all actives have a fitted effect of over 55% in size
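ATP-dependent luminescence (CellTiter-Glo) served as the viability signal for NIH 3T3 cells treated with compound for 48 or 72 hr at 37 °C.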
Each line names hits and unclear results; the compound was inactive in the other large screens. Unless noted, calls follow the shape of the dose curve; as a rule, active = well fitted curve in the direction sought with a large enough effect; inconclusive = small, poorly fitted or top-dose-only effect, or another doubt; inactive = no such curve, though single readings can be large; an effect the other way counts as inactive or inconclusive.

CC(C)c1noc(-c2cn(C3CCN(C(=O)c4cccc(F)c4)C3)nn2)n1 (stereo unspecified)	NPR1 antag inconclusive, HEK cytotox inconclusive, NIH3T3 tox inconclusive
c1csc(-c2nc3nccc(-c4ccncc4)n3n2)c1	none
Cc1ccc([S+](=O)([O-])N2CCC(C(=O)N3CCC(N4CCOCC4=O)CC3)CC2)cc1	none (no result: NPR1 antag, Luciferase inh)
CCOCCNC(=O)C1CCN(c2nccc(Nc3ccc(C)cc3)n2)CC1	HEK cytotox inconclusive, NIH3T3 tox inconclusive (no result: NPR1 antag, Luciferase inh)
CN1c2cc(C(=O)Nc3ccc(Br)cc3)ccc2C(=O)N2CCCCCC21 (stereo unspecified)	Luciferase inh inconclusive, HEK cytotox 35µM, NIH3T3 tox inconclusive
CCOc1ccccc1C1NC(=O)N(CC(=O)NCc2ccccc2Cl)C2=C1C(=O)OC2 (stereo unspecified)	HEK cytotox inconclusive, NIH3T3 tox inconclusive
O=C(NCCn1cccc1-c1nc(-c2ccccc2)no1)c1cccc(Cl)c1	HEK cytotox inconclusive, NIH3T3 tox inconclusive
CC(C)Cc1cc(C(=O)N2CCOCC2CC(=O)N2CC=CC2)nc(=O)[nH]1 (stereo unspecified)	none
CCNC(=O)O[C@H]1C(=O)N(C)C2(CCN(C(=O)Cc3cccs3)CC2)[C@@H]1C(=O)OCC	NIH3T3 tox inconclusive (no result: NPR1 antag, Luciferase inh, GPT2 inhibitor)
COc1ccc(C(=O)NC2CCN(Cc3ccc(-c4ccccc4OC)cc3)C2)cc1 (stereo unspecified)	HEK cytotox inconclusive, NIH3T3 tox 22.4µM (no result: NPR1 antag, Luciferase inh)
O=C(NC1CCCN(c2ccnc3ccnn23)C1)c1ccccc1Cl (stereo unspecified)	none (no result: NPR1 antag, Luciferase inh)
COc1ncccc1-c1nc(-c2c(C)noc2C)cc2cc(C(C)C)oc12	HEK cytotox 89µM, NIH3T3 tox inconclusive
COc1cccc(CN2C(=O)OC3(CCN(C(=O)c4ccn(C)n4)CC3)C2(C)c2cccnc2)c1 (stereo unspecified)	NIH3T3 tox 35µM
COc1ccc(F)cc1-c1ccc(CN2CCCCC2C(=O)NCc2cccc(F)c2)cc1 (stereo unspecified)	HEK cytotox inconclusive, NIH3T3 tox 35µM (no result: NPR1 antag, Luciferase inh, GPT2 inhibitor)
CC1(NC(=O)C2CC2)CN(Cc2nc(-c3ccc(Oc4ccccc4)cc3)cs2)C1	NPR1 antag 8.91µM, Luciferase inh inconclusive, HEK cytotox 35.5µM, NIH3T3 tox inconclusive
Cc1noc(C)c1-c1cnc(Nc2ccc(F)c(Cl)c2)c2c1CCO2	NPR1 antag inconclusive, Luciferase inh 14µM, HEK cytotox 71µM, NIH3T3 tox inconclusive
COc1ncccc1-c1cc(C2=CCOCC2)c2cncn2c1	NIH3T3 tox inconclusive
CCCN(C)c1nccnc1OC1CCN(C(=O)CC)C1 (stereo unspecified)	none
Cc1cc2cc(-c3c(C)noc3C)nc(N3CCN(c4ccccn4)CC3)c2o1	HEK cytotox 13µM, GPT2 inhibitor inconclusive, NIH3T3 tox 28µM
O=C(c1ccccc1-c1ncn[nH]1)N1CCn2nc(Cc3ccccc3)cc2C1	none
O=C1N(C2CCCCC2)C[C@H]2CN(S(=O)(=O)c3ccc(F)cc3)CCN12	HEK cytotox inconclusive, NIH3T3 tox 35µM
CC(C)Oc1cccc(-c2ccc(C(=O)N(C)C)cc2)c1	Luciferase inh inconclusive, HEK cytotox 35.5µM, NIH3T3 tox inconclusive
Cc1cc(=O)n(CC(=O)Nc2ccc(C(C)C)cc2)c(N2CCc3ccccc3C2)n1	HEK cytotox inconclusive, NIH3T3 tox 25µM
O=C(c1cc(COc2ccccc2F)[nH]n1)N1CCOCC1	Luciferase inh 32µM
CCc1nc2c(c(-c3ccc(Cl)cc3)n1)CN(Cc1cccc(F)c1)CC2	HEK cytotox 20µM, NIH3T3 tox 11µM
c1ccc(-c2ccccc2Nc2cnc3ccc(N4CCOCC4)nn23)cc1	HEK cytotox 89µM, NIH3T3 tox inconclusive
CC(C)c1nc(NC(=O)Cn2nc3c(cc2=O)CCCC3)n[nH]1	none
O=C(Cc1c[nH]c2ncc(-c3ccccc3F)cc12)NCc1cccnc1	Luciferase inh inconclusive, HEK cytotox inconclusive, NIH3T3 tox inconclusive
CC[C@@H](C)[C@@H]1OC2(C=C[C@H]1C)C[C@@H]1C[C@H](C/C=C(\C)[C@H](O[C@H]3C[C@H](OC)[C@H](O[C@H]4C[C@H](OC)[C@H](NC(C)=O)[C@H](C)O4)[C@H](C)O3)[C@H](C)/C=C/C=C3\CO[C@H]4[C@H](O)C(C)=C[C@@H](C(=O)O1)[C@@]34O)O2 (stereo partly specified)	none (no result: NPR1 antag, Luciferase inh, HEK cytotox, NIH3T3 tox)
Cc1ccc(NC(=O)Cn2ccn3nc4c(c3c2=O)CC(C)CC4)cc1 (stereo unspecified)	HEK cytotox inconclusive, NIH3T3 tox inconclusive
CN(C)Cc1ccc(-c2cc3c(ccn3Cc3ccncc3)c(N3CCOCC3)n2)cc1	HEK cytotox 100µM, NIH3T3 tox inconclusive
Oc1cc(-c2nc(-c3ccccc3)[nH]c2-c2ccncc2)ccc1Cl	none (no result: NPR1 antag, Luciferase inh, HEK cytotox, NIH3T3 tox)
O=C(NCCc1ccccc1F)c1cc(Br)cn2ccnc12	Luciferase inh 16µM, HEK cytotox inconclusive, NIH3T3 tox inconclusive
Cc1ccc(-c2cccc(CN3CCCC3C(=O)NCc3ccccc3)c2)cc1Cl (stereo unspecified)	HEK cytotox 50.1µM, NIH3T3 tox 44.7µM (no result: NPR1 antag, Luciferase inh, GPT2 inhibitor)
O=C(NCCc1ccc(Cl)cc1)c1nc(-c2cccnc2)c2ccccn12	HEK cytotox 32µM, NIH3T3 tox 40µM
O=C(Nc1cc(-c2ccncc2)nn1-c1ccccc1)c1ccc(Cl)cc1	HEK cytotox 79.4µM, NIH3T3 tox inconclusive (no result: NPR1 antag, Luciferase inh)
COCC(=O)N1CCC2(C1)C(=O)N(CCc1ccccc1)c1ccccc12 (stereo unspecified)	none
O=S(=O)(c1cccc(F)c1)N1CCC(OC2CCN(Cc3ccccc3)CC2)CC1	none
CC1=C[C@@H](CNC(=O)c2ccncc2)[C@H](C(C)C)C[C@H]1CC(=O)N1CCN(C)CC1	Luciferase inh 20µM
CC(C)CC(=O)N1CCc2c(c(-c3nncn3C(C)C)nn2C)C1	none
COc1cccc(N2C(=O)NC(=NC3CCCC3)C23CCCN(CC2CCCCC2)C3)c1 (stereo unspecified)	HEK cytotox inconclusive, NIH3T3 tox inconclusive (no result: NPR1 antag, Luciferase inh)
C[C@H]1[C@@H]2[C@@H](O)C([C@H](C)C(=O)NCCN3CCOCC3)CC[C@@]2(C)CC[C@@H]1NC(=O)c1cnccn1 (stereo partly specified)	none
O=C(O)c1ccnc(-c2ccnc(NCC(O)c3ccccc3Cl)n2)c1 (stereo unspecified)	Luciferase inh 32µM
C#CCNC(=O)c1nc(-c2cccnc2)c2ccccn12	NIH3T3 tox 89µM
COc1ccc(-n2nc(C3CCN(C(=O)c4ccc(C(F)(F)F)cc4)CC3)[nH]c2=O)cc1	NIH3T3 tox inconclusive
